Screening results: PubChem BioAssay, National Center for Advancing Translational Sciences (NCATS)
HT1080-NT tox: kills 2HG-producing HT-1080-NT fibrosarcoma cells; Potency, µM (highest dose often 46.1 µM), usual class: cytotoxic; 360,000 compounds, 1.6% hits; HT-1080-NT fibrosarcoma viability, CellTiter-Glo ATP luminescence, 48 h;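 note: NT is the 2HG producing partner of a matched IDH1 knockdown line; nearly all actives have a fitted effect of over 55% in size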
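Viability by CellTiter-Glo luminescence after 48 h compound exposure at 37C of HT-1080-NT cells (750/well, RPMI, 5% FBS). % activity scaled between DMSO wells and medium-only wells, then curve-fitted and categorized by curve class.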
HT1080 IDH1KD tx: HT-1080 IDH1 knockdown cell toxicity (counter line) | AID 686971 | HT-1080 IDH1 knockdown viability, ATP luminescence, 48 h | 360,000 compounds, 2% hits | Potency, µM (doses to about 46.1 µM), actives largely listed as cytotoxic
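% activity derives from luminescence (CellTiter-Glo), normalised to DMSO and no-cell wells. HT-1080-IDH1KD cells, 750/well, had 48 h compound exposure at 37 °C.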
IL-1B inflam inh: blocks inflammasome-driven IL-1 beta release; activity change, % at 57.5 µM; 360,000 compounds, 4.7% hits; THP-1 LPS/ATP IL-1B secretion, AlphaLISA, 16 h; stronger effect = lower value; AID 743279; in the data active = activity change below about -50%; inconclusive = mostly about -30% to -49%
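THP-1 cells pretreated 1 hr with compounds (up to 57.5 uM final), then stimulated with LPS (250 ng/mL final) plus ATP (1.25 mM final); secreted IL-1B measured by AlphaLISA after 16 hr, decreased signal indicating inhibition.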
KB-3-1 cytotox: KB-3-1 parental cell cytotoxicity; KB-3-1 viability, CellTiter-Glo ATP luminescence, 72 h; Potency, µM (titrated, usually from 46.1 µM), actives largely listed as cytotoxic; 400,000 compounds, 1.4% hits; AID 1347075; note: nearly all actives have a fitted effect of over 60% in size
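Cytotoxicity measured as CellTiter-Glo luminescence after 72 h at 37 C. Compound titrations were pinned onto drug-naive KB-3-1 parental adenocarcinoma cells grown in DMEM with 10% FBS, and normalized data fitted to concentration-response curves.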
KB-V1 MDR tox: KB-V1 MDR subline cytotoxicity; KB-V1 MDR cells viability, CellTiter-Glo, 72 h; AID 1347076; 400,000 compounds, 3.4% hits; Potency, µM (highest dose often 46.1 µM), most hits filed as cytotoxic; note: nearly all actives have a fitted effect of over 60% in size
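Potencies derive from concentration-effect curves fitted to normalized luminescence (CellTiter-Glo) of KB-V1 cells treated for 72 h at 37 degrees C in phenol-red-free DMEM containing 10% FBS.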
Numbers stand for hits; n = inactive; u = inconclusive; x = not tested or not shown; [ ] = dose if it differs, or a comment. Most compounds without a hit are left out; they make up all but 8.8% or so of the library. Unless noted, calls come from the whole dose curve; as a rule, active = well fitted curve in the direction sought with a large enough effect; inconclusive = small, poorly fitted or top-dose-only effect, or another doubt; inactive = no such curve, though single readings can be large; an effect the other way counts as inactive or inconclusive.

SMILES	HT1080-NT tox	HT1080 IDH1KD tx	IL-1B inflam inh	KB-3-1 cytotox	KB-V1 MDR tox
COc1ccc(Cl)cc1NC(=O)c1[nH]c(C)c(C(C)=O)c1C	n	n	n	n	n
CN(C)N1C(N)=C(C#N)C(c2ccsc2)C2=C1CCCC2=O (stereo not given)	n	n	n	n	n
COC(=O)c1oc2ccccc2c1NC(=O)CN1CCCC1	n	n	n	n	n
COc1ccc(S(=O)(=O)c2c(SC)nn(Cc3ccccc3C)c2NC(C)=O)cc1	x	x	x	n	n
CCn1c(SCC(=O)N(C(C)C)C(C)C)nnc1-c1cc2ccccc2cc1O	n	n	n	u	3.66µM
Nc1ccccc1-n1nc2ccc3ccccc3c2n1	n	n	n	n	n
Cc1cccc(N2CCN(C(=O)C3CCCCC3)CC2)c1C	n	n	-65	n	u
CCN(CC)C(=N)/C(C#N)=N/Nc1ccc(C)cc1	n	n	-54.1	n	n
COc1ccc(NC(=O)c2nc(S(=O)(=O)Cc3cccc(C)c3)ncc2Cl)c(OC)c1	n	u	n	n	u
COc1ccccc1CCNS(=O)(=O)c1ccc(N2CCCCS2(=O)=O)cc1	x	x	x	n	n
CCCCCN(C(=O)CCC(=O)OCC(=O)N(C)c1ccccc1)c1c(N)n(CCCC)c(=O)[nH]c1=O	n	n	n	n	n
Cn1c(N)c(C(=O)Nc2c(Cl)cccc2Cl)sc1=S	n	n	n	n	n
O=C(Nc1ccc(Cl)cc1)C1Cc2c(-c3cccc(F)c3)ccnc2O1 (stereo not given)	u	u	-64	n	n
CCn1c(CNC(=O)c2ccc(OC)cc2)nnc1SCC(=O)Nc1ccccc1	x	x	x	n	n
COc1ccccc1NC(=O)NC(=O)c1ccccc1	n	n	n	n	n
CCOc1ccc2oc(C(=O)NCc3ccccc3CN3CCCC3)c(C)c2c1	u	u	-56.8	u	n
Cc1cccc(NC(=O)CNC(=O)COc2ccc(C(=O)c3ccc(F)cc3)cc2)c1C	n	n	n	6.5µM	u
CCN1CCN(C(=O)c2ccc3c(Cl)c4c(nc3c2)CCCC4)CC1	n	n	-78	n	n
NCc1csc(NC(=O)Nc2cccc(C(F)(F)F)c2)n1	n	u	n	n	n
CCOC(=O)C1(C)CCCCCN1C(=O)c1ccc(C(=O)OC)cc1 (stereo not given)	n	n	n	n	n
O=C1ON=C(c2ccc(Cl)cc2)/C1=C/c1ccc(O)cc1	u	u	-102.0	n	20.6µM
CCOc1ccc(NC(=O)c2nc(S(=O)(=O)Cc3ccc(F)cc3)ncc2Cl)cc1	x	x	x	n	u
CC(C)c1ccc(NC(=O)Nc2nc(C(N)C3CCCCC3)cs2)cc1 (stereo not given)	u	21µM	-113	u	u
O=C1[C@@H](Oc2ccccc2)[C@@H](c2cccnc2)N1c1ccccc1	u	20.6µM	n	n	n
COc1cc2[nH]c(=S)nc(NC3CCCCCC3)c2cc1OC	u	u	-139	n	n
SMILES	HT1080-NT tox	HT1080 IDH1KD tx	IL-1B inflam inh	KB-3-1 cytotox	KB-V1 MDR tox
Cc1cccc(C)c1NC(=O)C1(C)CN(S(C)(=O)=O)CC(=O)N1Cc1ccco1 (stereo not given)	n	n	n	n	n
CCOC(=O)C1(C)C=C(Nc2cccc(C(=O)O)c2)C(=O)N1c1ccccc1 (stereo not given)	x	x	x	n	n
Cc1cc(C)nc(SC2=CS(=O)(=O)c3ccccc32)n1	23µM	u	-98	18µM	u
CC1CCCC(C)N1C(=O)c1ccccc1Nc1ccc(SC(F)F)cc1 (stereo not given)	23µM	u	n	u	u
CCN(CC)S(=O)(=O)c1cccc(C(=O)N[C@H](C(=O)Nc2nc3ccc(F)cc3s2)C(C)C)c1	n	u	n	15µM	5.8µM
O[C@H]1C[C@H](c2ccccc2)N(CC2CCCCC2)C[C@@H]1n1cc(C2CC2)nn1	u	u	n	u	n
Cc1cccc(Nc2nc(N)nc(-c3oc4ccccc4c3C)n2)c1	u	u	-74.6	u	20.6µM
CCOC(=O)N1CCN(Cc2ccc(O)c3ncccc23)CC1	21µM	6.5µM	n	u	n
Cc1nc2ccccn2c1C(=O)Nc1ccc2c(c1)OCCO2	n	n	n	u	n
CCCN1CCN(CCCNC(=O)c2c(C)nn(-c3ccc(F)cc3)c2-n2cccc2)CC1	x	x	x	n	u
CCC1CCCCN1CC(=O)Nc1cc(C)nn1-c1nc(C)cc(C)n1 (stereo not given)	3.55µM	4.47µM	n	n	n
CN(C)CCN(C)C1CN(Cc2ccc([N+](=O)[O-])cc2)S(=O)(=O)C1 (stereo not given)	n	n	n	n	n
CC(C)(C)C1CCC2(CC1)C(C#N)=C(SCC(=O)Nc1ccccc1)NC(=O)C2C#N (stereo not given)	15µM	u	n	u	n
COc1ccc(C(=O)/C=C/c2ccc(O)cc2)c2c1CC(O)C(C)(C)O2 (stereo not given)	n	n	-93	u	u
CS(=O)(=O)n1nc(OC(=O)c2cc(Br)ccc2Cl)cc1N	n	n	n	n	n
O=C(O)c1ccc(N/N=C/C2=C(N3CCOCC3)C(=C\c3ccccc3)/CC2)cc1	15µM	15µM	n	n	n
CCc1ccccc1NC(=O)CC(C)n1nc(C)cc1C (stereo not given)	x	x	x	n	n
CCOC(=O)c1c(NC(=O)COC(=O)c2ccccc2NC)sc(C(=O)N(C)C)c1C	n	u	-79.2	n	u
COc1cccc(NC(=O)Cn2c(=O)n(Cc3ccccc3)c(=O)c3c2c2cc(C)ccc2n3C)c1	x	x	x	n	n
COC1=C(Nc2ccc(C)cc2)C(=O)c2ccccc2C1=O	n	n	-77	n	18µM
Cc1ccc(CSc2sc(C(=O)c3ccccc3)c(N)c2C#N)cc1	n	n	n	n	n
NCC/C=C1/c2ccccc2CSc2ccccc21	14µM	u	n	u	u
Cc1cccc(-c2cc(C(=O)Nc3cccnc3)c3ccccc3n2)c1	n	n	n	u	u
COc1ccc(F)cc1-c1cc(C(=O)NC2CCCCC2)[nH]n1	u	n	n	n	n
O=c1c2ccccc2nc2sc(Nc3cccc(N4CCNCC4)c3)nn12	x	x	x	u	n
SMILES	HT1080-NT tox	HT1080 IDH1KD tx	IL-1B inflam inh	KB-3-1 cytotox	KB-V1 MDR tox
O=C(Nc1nc2cc3c(cc2s1)OCO3)c1ccco1	u	u	n	n	n
O=C(C1CCCN(S(=O)(=O)c2cccc3nsnc23)C1)N1CC=C(c2ccccc2)CC1 (stereo not given)	n	u	-54.8	u	u
CC(C)(C)NC(=O)CN1CCN(C(=O)CCl)CC1	u	u	-79	u	n
COc1ccccc1NC(=S)N(Cc1ccccc1)Cc1cccs1	n	n	n	n	n
CC1(C(=O)Nc2cccc(Br)c2)Cc2ccccc2C(=O)O1 (stereo not given)	x	x	x	n	u
Cc1nc(N2CCN(Cc3ccc(Cl)cc3)CC2)c2oc3ccccc3c2n1	n	u	-63	n	u
